Unmarked numbers belong to inactive results.
These targets were tested with C#CCNC(=O)CCSSCCC(=O)NCCc1ccc(C=O)c(C=O)c1 (assay: lysine labeling ratio R10:1 (500 µM / 50 µM probe), SILAC-ABPP in living cells; higher = lower intrinsic lysine reactivity toward the probe, active = 2 or less). Details: HeLa; probe concentrations 500 vs 50 µM.
Procedure, shortened: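 With forward and reverse label swaps, light and heavy SILAC HeLa cells, alive and in PBS at room temperature, were exposed to either 500 µM or 50 µM of an alkyne-tagged lysine probe bearing a disulfide link. After mixing, lysates were clicked to biotin-azide, cut with trypsin, pulled down on neutravidin, freed with DTT, alkylated and analysed on a TIMS-TOF Pro by LC-MS/MS. The per-lysine value R is the median over forward and reverse replicates of the filtered median high-probe/low-probe MS1 peptide ratio. It is capped at 20.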
Chain of UniProt P35579 (P35579 whole entry): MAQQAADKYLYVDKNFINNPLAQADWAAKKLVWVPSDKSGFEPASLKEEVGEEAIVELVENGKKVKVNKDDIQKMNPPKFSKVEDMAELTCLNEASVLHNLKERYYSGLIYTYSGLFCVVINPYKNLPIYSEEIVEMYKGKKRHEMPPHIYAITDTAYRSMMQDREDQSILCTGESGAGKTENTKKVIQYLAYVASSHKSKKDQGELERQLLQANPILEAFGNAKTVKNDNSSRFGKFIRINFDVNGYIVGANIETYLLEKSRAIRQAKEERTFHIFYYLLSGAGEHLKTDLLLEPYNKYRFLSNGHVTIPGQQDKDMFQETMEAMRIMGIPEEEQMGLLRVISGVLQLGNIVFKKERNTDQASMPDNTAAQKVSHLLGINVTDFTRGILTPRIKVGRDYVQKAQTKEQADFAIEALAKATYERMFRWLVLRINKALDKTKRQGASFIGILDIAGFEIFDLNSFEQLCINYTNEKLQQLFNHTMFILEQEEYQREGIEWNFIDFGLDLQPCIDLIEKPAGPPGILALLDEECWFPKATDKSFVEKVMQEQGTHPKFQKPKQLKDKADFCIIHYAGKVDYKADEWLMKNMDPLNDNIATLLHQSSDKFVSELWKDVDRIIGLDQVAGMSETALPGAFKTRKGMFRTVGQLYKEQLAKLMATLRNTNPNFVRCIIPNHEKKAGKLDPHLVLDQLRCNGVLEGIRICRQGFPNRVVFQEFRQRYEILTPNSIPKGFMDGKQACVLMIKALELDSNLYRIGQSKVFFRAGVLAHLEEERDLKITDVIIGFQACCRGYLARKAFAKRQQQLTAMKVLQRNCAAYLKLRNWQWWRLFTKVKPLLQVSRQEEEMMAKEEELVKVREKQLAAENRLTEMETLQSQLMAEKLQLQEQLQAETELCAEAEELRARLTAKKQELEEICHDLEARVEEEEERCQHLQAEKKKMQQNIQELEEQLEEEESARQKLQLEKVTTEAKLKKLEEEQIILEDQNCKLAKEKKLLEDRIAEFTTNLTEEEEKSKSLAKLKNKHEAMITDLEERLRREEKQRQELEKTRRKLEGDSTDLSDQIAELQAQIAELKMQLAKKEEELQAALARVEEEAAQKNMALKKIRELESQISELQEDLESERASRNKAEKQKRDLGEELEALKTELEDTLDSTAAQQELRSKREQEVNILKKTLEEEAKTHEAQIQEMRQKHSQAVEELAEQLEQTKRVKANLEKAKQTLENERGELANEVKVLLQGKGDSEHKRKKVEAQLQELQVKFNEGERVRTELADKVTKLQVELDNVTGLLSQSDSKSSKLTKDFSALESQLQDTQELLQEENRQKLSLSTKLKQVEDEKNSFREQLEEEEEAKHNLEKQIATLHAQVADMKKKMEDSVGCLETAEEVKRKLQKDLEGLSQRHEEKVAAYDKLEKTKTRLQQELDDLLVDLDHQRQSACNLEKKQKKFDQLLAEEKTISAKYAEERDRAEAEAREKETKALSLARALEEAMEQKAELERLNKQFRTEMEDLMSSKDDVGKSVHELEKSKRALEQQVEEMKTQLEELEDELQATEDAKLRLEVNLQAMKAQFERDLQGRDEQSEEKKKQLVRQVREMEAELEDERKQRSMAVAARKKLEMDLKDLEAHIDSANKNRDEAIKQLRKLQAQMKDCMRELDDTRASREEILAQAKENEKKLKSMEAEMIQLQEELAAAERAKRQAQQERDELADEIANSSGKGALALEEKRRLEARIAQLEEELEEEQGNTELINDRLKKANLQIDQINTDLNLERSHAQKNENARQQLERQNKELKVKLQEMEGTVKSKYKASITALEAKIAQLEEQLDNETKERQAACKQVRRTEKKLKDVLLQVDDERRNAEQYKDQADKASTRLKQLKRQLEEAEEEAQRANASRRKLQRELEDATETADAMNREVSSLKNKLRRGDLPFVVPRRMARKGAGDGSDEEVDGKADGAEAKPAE
Chain of UniProt P11142 (P11142 whole entry, looked up): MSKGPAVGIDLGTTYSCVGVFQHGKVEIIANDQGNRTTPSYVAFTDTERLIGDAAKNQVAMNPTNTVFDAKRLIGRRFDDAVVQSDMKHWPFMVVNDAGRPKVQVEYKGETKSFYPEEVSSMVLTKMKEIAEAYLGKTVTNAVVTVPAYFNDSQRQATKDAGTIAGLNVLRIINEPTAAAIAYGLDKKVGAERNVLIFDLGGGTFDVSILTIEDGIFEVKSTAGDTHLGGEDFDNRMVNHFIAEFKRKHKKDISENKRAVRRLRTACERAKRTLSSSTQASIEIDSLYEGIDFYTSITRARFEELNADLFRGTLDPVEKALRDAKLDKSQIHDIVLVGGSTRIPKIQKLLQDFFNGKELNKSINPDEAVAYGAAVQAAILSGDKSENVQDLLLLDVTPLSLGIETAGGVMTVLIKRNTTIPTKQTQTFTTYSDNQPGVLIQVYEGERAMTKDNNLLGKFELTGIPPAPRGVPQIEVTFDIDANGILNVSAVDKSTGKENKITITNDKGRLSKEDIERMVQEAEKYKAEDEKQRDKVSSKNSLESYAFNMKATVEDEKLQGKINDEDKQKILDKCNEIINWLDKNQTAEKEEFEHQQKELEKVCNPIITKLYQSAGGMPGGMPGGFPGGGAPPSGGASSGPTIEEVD
Chain of UniProt P10586 (P10586 whole entry): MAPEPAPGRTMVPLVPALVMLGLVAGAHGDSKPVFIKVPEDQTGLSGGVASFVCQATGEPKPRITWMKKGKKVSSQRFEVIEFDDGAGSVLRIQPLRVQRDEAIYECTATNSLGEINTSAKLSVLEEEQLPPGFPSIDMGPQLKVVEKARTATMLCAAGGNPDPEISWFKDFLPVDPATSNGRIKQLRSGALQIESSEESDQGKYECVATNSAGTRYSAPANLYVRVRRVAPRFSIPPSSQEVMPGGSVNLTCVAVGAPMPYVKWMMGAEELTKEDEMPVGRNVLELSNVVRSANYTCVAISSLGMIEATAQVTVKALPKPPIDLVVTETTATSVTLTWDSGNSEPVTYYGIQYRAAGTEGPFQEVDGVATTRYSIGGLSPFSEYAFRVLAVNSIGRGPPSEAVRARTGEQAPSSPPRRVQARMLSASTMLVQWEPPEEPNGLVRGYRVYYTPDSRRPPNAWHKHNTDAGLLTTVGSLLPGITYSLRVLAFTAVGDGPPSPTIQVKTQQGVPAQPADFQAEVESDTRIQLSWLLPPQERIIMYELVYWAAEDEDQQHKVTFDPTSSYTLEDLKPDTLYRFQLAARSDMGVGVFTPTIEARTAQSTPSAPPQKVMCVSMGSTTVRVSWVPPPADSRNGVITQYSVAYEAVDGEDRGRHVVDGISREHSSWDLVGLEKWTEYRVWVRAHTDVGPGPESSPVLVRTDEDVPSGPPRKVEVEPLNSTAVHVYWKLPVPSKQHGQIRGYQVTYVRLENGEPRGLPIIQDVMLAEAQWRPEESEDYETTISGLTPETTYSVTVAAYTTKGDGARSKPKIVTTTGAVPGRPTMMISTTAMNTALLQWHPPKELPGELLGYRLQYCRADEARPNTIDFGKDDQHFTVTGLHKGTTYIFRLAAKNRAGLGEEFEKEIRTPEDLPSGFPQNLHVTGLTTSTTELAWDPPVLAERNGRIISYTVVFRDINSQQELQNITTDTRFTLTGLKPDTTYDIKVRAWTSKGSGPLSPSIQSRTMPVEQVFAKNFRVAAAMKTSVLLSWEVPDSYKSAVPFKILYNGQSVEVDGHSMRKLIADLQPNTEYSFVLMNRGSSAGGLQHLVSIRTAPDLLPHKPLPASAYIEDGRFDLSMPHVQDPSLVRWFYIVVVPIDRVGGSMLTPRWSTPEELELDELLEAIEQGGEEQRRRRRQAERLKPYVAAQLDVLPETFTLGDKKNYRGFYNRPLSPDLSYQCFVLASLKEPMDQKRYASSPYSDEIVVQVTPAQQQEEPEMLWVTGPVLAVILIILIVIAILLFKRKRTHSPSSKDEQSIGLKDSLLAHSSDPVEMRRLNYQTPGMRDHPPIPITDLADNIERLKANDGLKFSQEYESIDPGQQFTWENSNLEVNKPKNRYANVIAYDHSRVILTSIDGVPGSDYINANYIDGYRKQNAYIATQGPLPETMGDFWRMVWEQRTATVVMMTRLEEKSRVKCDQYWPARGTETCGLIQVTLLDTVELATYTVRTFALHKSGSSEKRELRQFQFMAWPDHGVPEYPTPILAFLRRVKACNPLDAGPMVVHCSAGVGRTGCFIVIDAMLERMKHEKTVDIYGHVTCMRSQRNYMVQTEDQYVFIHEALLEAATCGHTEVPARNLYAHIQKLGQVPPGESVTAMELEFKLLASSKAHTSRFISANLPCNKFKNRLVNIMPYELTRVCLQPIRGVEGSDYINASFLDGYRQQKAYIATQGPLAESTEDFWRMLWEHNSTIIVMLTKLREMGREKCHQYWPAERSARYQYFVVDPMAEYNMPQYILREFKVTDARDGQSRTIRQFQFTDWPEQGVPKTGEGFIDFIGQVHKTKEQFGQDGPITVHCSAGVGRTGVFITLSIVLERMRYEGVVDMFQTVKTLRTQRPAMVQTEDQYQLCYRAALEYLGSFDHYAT
Chain of UniProt P13995 (P13995 whole entry): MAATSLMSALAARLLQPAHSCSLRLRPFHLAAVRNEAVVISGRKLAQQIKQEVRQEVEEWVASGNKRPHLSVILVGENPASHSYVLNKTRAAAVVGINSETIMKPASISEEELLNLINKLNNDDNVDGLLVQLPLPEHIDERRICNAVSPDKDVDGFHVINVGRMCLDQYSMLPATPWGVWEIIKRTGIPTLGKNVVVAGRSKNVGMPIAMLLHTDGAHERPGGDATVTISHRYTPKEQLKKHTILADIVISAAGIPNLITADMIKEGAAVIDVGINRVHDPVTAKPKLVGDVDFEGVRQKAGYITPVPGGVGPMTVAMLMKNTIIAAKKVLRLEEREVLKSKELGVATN
Chain of UniProt Q9UL46 (Q9UL46 whole entry): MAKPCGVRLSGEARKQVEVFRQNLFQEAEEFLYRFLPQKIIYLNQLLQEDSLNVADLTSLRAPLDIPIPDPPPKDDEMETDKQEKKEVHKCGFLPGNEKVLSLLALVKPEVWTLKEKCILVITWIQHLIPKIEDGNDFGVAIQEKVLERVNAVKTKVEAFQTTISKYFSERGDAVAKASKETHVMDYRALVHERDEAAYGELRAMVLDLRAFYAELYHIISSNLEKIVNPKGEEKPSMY
For “NCL (lysine site: K449) (UniProt P19338)”, the “lysine labeling ratio R10:1” value was 0.805 (active).
In the case of “SLC44A2 (lysine site: K62) (UniProt Q8IWA5)”, the “lysine labeling ratio R10:1” value is reported as 2.64.
For “TM9SF2 (lysine site: K328) (UniProt Q99805)”, the “lysine labeling ratio R10:1” value was 0.928 (active).
For “MYH9 (lysine site: K856) (UniProt P35579)”, the “lysine labeling ratio R10:1” value was 2.68.
“CD109 (lysine site: K491) (UniProt Q6YHK3)” was tested, and the “lysine labeling ratio R10:1” value was 2.99.
“PPT1 (lysine site: K191) (UniProt P50897)” was tested, and the “lysine labeling ratio R10:1” value was 1.31 (active).
For “PDCD6IP (lysine site: K374) (UniProt Q8WUM4)”, the “lysine labeling ratio R10:1” value was 5.72.
For UniProt Q29980 (lysine site: K196), the “lysine labeling ratio R10:1” value was 4.62.
With “PTGES2 (lysine site: K233) (UniProt Q9H7Z7)” the “lysine labeling ratio R10:1” value was 2.07.
“EGFR (lysine site: K294) (UniProt P00533)” was tested, and the “lysine labeling ratio R10:1” value was 3.59.
For UniProt Q15149 (lysine site: K2553), the “lysine labeling ratio R10:1” value was 3.44.
In the case of “PLXND1 (lysine site: K1182) (UniProt Q9Y4D7)”, the “lysine labeling ratio R10:1” value is reported as 0.824 (active).
“LAMC1 (lysine site: K1191) (UniProt P11047)” was tested, and the “lysine labeling ratio R10:1” value was 2.51.
UniProt Q15149 (lysine site: K2452) was tested, and the “lysine labeling ratio R10:1” value was 3.75.
For “SPTAN1 (lysine site: K274) (UniProt Q13813)”, the “lysine labeling ratio R10:1” value was 2.28.
For “LAMA5 (lysine site: K1227) (UniProt O15230)”, the “lysine labeling ratio R10:1” value was 2.71.
“GSN (lysine site: K245) (UniProt P06396)” was tested, and the “lysine labeling ratio R10:1” value was 4.08.
For “ILF3 (lysine site: K553) (UniProt Q12906)”, the “lysine labeling ratio R10:1” value was 4.76.
For “MYH9 (lysine site: K1835) (UniProt P35579)”, the “lysine labeling ratio R10:1” value was 1.11 (active).
With “G6PD (lysine site: K171) (UniProt P11413)” the “lysine labeling ratio R10:1” value was 6.51.
“ALCAM (lysine site: K87) (UniProt Q13740)” was tested, and the “lysine labeling ratio R10:1” value was 1.41 (active).
For “NOTCH2 (lysine site: K693) (UniProt Q04721)”, the “lysine labeling ratio R10:1” value was 1.5 (active).
In the case of “RPS5 (lysine site: K63) (UniProt P46782)”, the “lysine labeling ratio R10:1” value is reported as 3.35.
In the case of “HSPA8 (lysine site: K319) (UniProt P11142)”, the “lysine labeling ratio R10:1” value is reported as 4.74.
For “ITGA6 (lysine site: K986) (UniProt P23229)”, the “lysine labeling ratio R10:1” value was 1.78 (active).
With “HSPA8 (lysine site: K512) (UniProt P11142)” the “lysine labeling ratio R10:1” value was 7.92.
With “PTPRF (lysine site: K1016) (UniProt P10586)” the “lysine labeling ratio R10:1” value was 3.97.
In the case of “SEMA3C (lysine site: K613) (UniProt Q99985)”, the “lysine labeling ratio R10:1” value is reported as 5.77.
For “PPL (lysine site: K492) (UniProt O60437)”, the “lysine labeling ratio R10:1” value was 1.71 (active).
In the case of UniProt P18859 (lysine site: K46), the “lysine labeling ratio R10:1” value is reported as 4.7.
“PSME2 (lysine site: K15) (UniProt Q9UL46)” was tested, and the “lysine labeling ratio R10:1” value was 6.45.
In the case of “FLOT2 (lysine site: K132) (UniProt Q14254)”, the “lysine labeling ratio R10:1” value is reported as 2.82.
For “MTHFD2 (lysine site: K50) (UniProt P13995)”, the “lysine labeling ratio R10:1” value was 3.56.
UniProt Q13620 (lysine site: K903) was tested, and the “lysine labeling ratio R10:1” value was 3.24.
In the case of “FASN (lysine site: K1927) (UniProt P49327)”, the “lysine labeling ratio R10:1” value is reported as 1.05 (active).
“CD58 (lysine site: K78) (UniProt P19256)” was tested, and the “lysine labeling ratio R10:1” value was 8.22.
In the case of “RPS19 (lysine site: K7) (UniProt P39019)”, the “lysine labeling ratio R10:1” value is reported as 4.55.
For “TAGLN2 (lysine site: K171) (UniProt P37802)”, the “lysine labeling ratio R10:1” value was 8.2.
In the case of “FN1 (lysine site: K2354) (UniProt P02751)”, the “lysine labeling ratio R10:1” value is reported as 6.78.
“EEF2 (lysine site: K426) (UniProt P13639)” was tested, and the “lysine labeling ratio R10:1” value was 3.49.

Reference: the supplement of paper PMC11001985
